According to the OligoGym collection:

biological target: ENO2; experiment: pooled miR-30 sensor sort-seq; sequence = guide strand; conditions: shRNA
Further: reference of the scale not given here.

| Sequence | sensor-assay potency score (higher = more potent) |
| --- | --- |
| TCTAACACCTCAGCACACCAAC | -0.842 |
| TATGGTAGACCTCTGCACCTAG | 0.499 |
| TACATTGGCTGTGAACTTGGAC | 0.428 |
| TTGGATTTGTTCTCAGTCCCAT | 0.271 |
| TATAGAGATCCACCTCCACTGT | -0.931 |
| TAGACCTCTGCACCTAGTCGCA | -1.03 |
| TTCAGTGACCGAGCCGATCTGG | -0.433 |
| TTTGTCTCCATCCCTCAGCTCC | -0.755 |
| ATTGGTGGCATCCTTGCCGTAT | -0.654 |
| TTGGATGGCTTCAGTGACCGAG | 0.159 |
| TATTTGTCCTTGATGACTCCCT | 0.308 |
| TTGATGACTCCCTTGAGTGTAT | -0.705 |
| TAGAGATCCACCTCCACTGTGG | 0.0832 |
| TGATGTATCGGGAAGGATCAGT | -0.0535 |
| TTTGCCTAAGTAACGCTGTTTG | -1.32 |
| TTGGCTGTGAACTTGGACCAGG | -0.413 |
| TTTTGGGTTGGTCACTGTCAGG | -1.77 |
| TAGTCCCTGACAAAGTCCTGGT | -0.652 |
| TTCTCTTGCTCCACCACAGAGA | -1.02 |
| TTGTCCTTGATGACTCCCTTGA | -0.328 |
| TTCCTCAATTCTCATGAGCTGG | -0.892 |
| TTGAGTGTATGGTAGACCTCTG | -0.0986 |
| TTTCTCTTGCTCCACCACAGAG | -1.22 |
| TTGAGCAGCAGACAGTTGCAGG | -0.936 |

biological target: ENPP7; experiment: as above; conditions: shRNA

| Sequence | sensor-assay potency score (higher = more potent) |
| --- | --- |
| TACATGTTGTGAACCACCCCGT | -0.259 |
| TTGTCCACGGTCGTCATGCCGT | -1.22 |
| TTCTTGTAGACGTGGAGCTTGG | -0.97 |
| TTGTAGTTGTGTGCGATGCCTT | -0.915 |
| TTCATGTCCATGTCCTTGTTGT | -0.0468 |
| TTTAGGGAGCAGCATCCCGTTT | -1.36 |
| TCGCTCTCCACTCCGTCTCATT | -1.59 |
| TTGCGCGCGATGCTCTCCCGGA | -1.29 |
| TAGGGCAGCTTCACCTTGCTGG | -0.078 |
| TAGTCCAGGAGCTCAAACTCGA | -0.814 |
| TTGTAGACGTGGAGCTTGGGGT | -0.738 |
| TTGAACTGGACGTTAATTCTCC | -0.264 |

biological target: ENTHD1; experiment: as above; conditions: shRNA

| Sequence | sensor-assay potency score (higher = more potent) |
| --- | --- |
| TACTTGACCAACATGCTGGTAA | 0.494 |
| TTTAACTCCTAACACTAGCATC | -1.32 |
| TAGAAGACAACTGTTGATGGGA | 0.377 |
